# High-throughput results deposited in PubChem BioAssay by National Center for Advancing Translational Sciences (NCATS).
# SmPrx2 inh = Schistosoma Mansoni Peroxiredoxins (Prx2); Schistosoma mansoni peroxiredoxin 2 (Prx2); S. mansoni Prx2 activity coupled to TGR/GSH (TGR is thioredoxin glutathione reductase), NADPH fluorescence loss, qHTS; Potency, µM; 0.07% of 65,000 active
#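 Prx2 activity was followed as the loss of NADPH fluorescence (ex 365/em 450 nm), read every 30 sec for 8 min after H2O2 start. The enzyme mix (50 nM Prx2, 25 nM TGR, GSH, NADPH; pH 7.4 phosphate buffer) was incubated with compound for 15 min at room temperature first.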
# Anthrax LT inh = qHTS Assay for Anthrax Lethal Toxin Internalization; Potency, µM (highest dose often 40 µM), without a hit: at the top dose activity change, negative = inhibition, hits mostly inhibitors; 0.67% of 70,000 active; Cells, anthrax lethal toxin internalization, FRET ratio (460/530); further: on the % scale 0 is the no-effect control and ±100 the full control effect; nearly all actives have a fitted effect of over 50% in size
# AmpC det inh = Promiscuous and Specific Inhibitors of AmpC Beta-Lactamase (assay with detergent); P00811; Potency, µM (series often up to 28.7 µM), inactives show at the top dose activity change, negative = inhibition; 0.09% of 71,000 active; purified AmpC, nitrocefin hydrolysis with detergent; active means well fitted curve in the direction sought with a large enough effect; inconclusive means small, poorly fitted or top-dose-only effect; further: on the % scale 0 is the no-effect control and ±100 the full control effect
# Target sequence (P00811 whole entry, looked up): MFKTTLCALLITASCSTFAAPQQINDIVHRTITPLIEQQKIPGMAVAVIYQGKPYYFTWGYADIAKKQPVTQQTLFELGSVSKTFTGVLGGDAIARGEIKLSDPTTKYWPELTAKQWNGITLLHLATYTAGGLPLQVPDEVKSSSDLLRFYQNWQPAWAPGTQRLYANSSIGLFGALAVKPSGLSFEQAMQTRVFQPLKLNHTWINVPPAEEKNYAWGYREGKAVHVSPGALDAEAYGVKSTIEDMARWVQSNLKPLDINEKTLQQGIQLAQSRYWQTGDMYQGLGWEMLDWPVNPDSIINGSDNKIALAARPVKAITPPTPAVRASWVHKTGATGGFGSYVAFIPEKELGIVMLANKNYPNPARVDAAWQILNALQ
#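 E. coli AmpC (5.3 nM) in 20 mM phosphate pH 7.0 with 0.01% Triton X-100, preincubated 15 min RT with compound; nitrocefin (2 uL of 800 uM stock) hydrolysis followed by 480 nm absorbance every 20 s over 4 min.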
# AmpC nodet inh = Promiscuous and Specific Inhibitors of AmpC Beta-Lactamase (assay without detergent). P00811. 1.8% of 71,000 active. Potency, µM (series often up to 28.7 µM), inactives show at the highest dose activity change, negative = inhibition. AmpC nitrocefin hydrolysis, absorbance 480 nm, no detergent. AID 585, 2007; further: % of control where 0% means no effect
#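 Enzyme, pH 7.0 phosphate. Compound titrations were pre-incubated with AmpC for 15 min at room temperature before nitrocefin (stock 800 uM) addition; product formation was recorded at 480 nm every 20 s for 4 min.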
# * marks the source's active call; other numbers are inactive results; ? = inconclusive; . = not tested or not shown; [ ] = another dose, or the depositor's remark. An excerpt weighted towards active compounds, which were near 2.4% of everything screened. Unless noted, the call rests on the fitted dose curve. Potency means the concentration at half of the fitted maximal effect.
SMILES,SmPrx2 inh,Anthrax LT inh,AmpC det inh,AmpC nodet inh
CCOc1ccc(C2CC(c3ccc(F)cc3)n3ncnc3N2)cc1 (stereo not drawn),>57,-13%,12%,4µM*[single pt active]
Clc1ccc(-c2nnc(SCc3nc(-c4ccccc4)no3)o2)cc1,>57,?,11%,4µM*[single pt active]
CCc1cc2c(nc1CC)CCN(CC/C(C)=N/OC[C@@H](O)[C@@H]1O[C@@H]3OC(C)(C)O[C@@H]3[C@H]1O)C2,.,3%[8 µM],.,.
C[N+](C)(C)CCN[N@@+]1(C)CCCc2ccccc21,>57,-10%[8 µM],-3%[5.75 µM],-4%[5.75 µM]
CC1=C(C(=O)O)N2C(=O)[C@@H](NC(=O)[C@@H](N)c3ccccc3)[C@@H]2SC1,.,1%[3.58 µM],-2%[12.8 µM],-17%[12.8 µM]
O=C(Nc1nc2c(s1)CCCC2)c1ccc2ncsc2c1,>57,10µM*,13%,78%
c1ccc(C2=NN[C@@H]3c4ccccc4-c4ccccc4N3C2)cc1,>57,-3%[8 µM],0%[5.75 µM],3%[5.75 µM]
COc1ccc(C)cc1NC(=O)c1ccoc1C,.,7%,2%,2%
CCCC/C=C/C(NC(=O)c1ccc(C(F)(F)F)cc1)c1ccccc1 (stereo not drawn),>57,-30%,2%,16µM*[single pt active]
COc1nc(Nc2ccc3c(c2)OCO3)nc(OC)n1,>57,-1%,11%,4µM*[single pt active]
c1ccc(C(NCCNC(c2ccccc2)c2ccccc2)c2ccccc2)cc1,.,10µM*,.,.
CCOC(=O)c1c(NC(=O)Cc2cccs2)sc2c1CCCC2,>57,13µM*,-6%,?
O=c1c2c([nH]c3ccc(Br)cc13)CCCC2,>57,3%,-3%,-16%
CC(C)S,.,7%,10%,-14%
COc1ccc(NC(=O)CSc2nnc(Cn3c(=O)sc4ccccc43)n2C)cc1,>57,-5%,10%,?
C[C@@H]1C[C@@]2(C)Oc3ccccc3[C@H]3OC[C@]1(COC(=O)Nc1ccccc1)[C@@H](C)[C@@H]32,>57,-11%,2%,-5%
C[N+]1(C)CCO[C@@](O)(c2ccc(-c3ccc([C@]4(O)C[N+](C)(C)CCO4)cc3)cc2)C1,>57,0%,-5%,-6%
CC(C)CCSc1nnc(Cn2c(=O)sc3ccccc32)n1C,>57,-13%,14%,4µM*[single pt active]
COc1ccc(-c2cc(C(F)(F)F)nc(S(=O)(=O)CCC(=O)N3CCOCC3)n2)cc1,>57,?,4%,67%
Cc1onc(-c2c(Cl)cccc2Cl)c1C(=O)N[C@H]1C(=O)N2[C@H]1SC(C)(C)[C@H]2C(=O)O,>57,7%[3.58 µM],0.0025µM*,0.0016µM*
CCOc1ccc(N(CC(=O)N2CCc3ccccc32)S(=O)(=O)c2c(C)noc2C)cc1,>57,?,17%,3.2µM*[single pt active]
Cn1c(=O)oc2cc(S(=O)(=O)N3CCCC(C(=O)NCCN4CCOCC4)C3)ccc21 (stereo not drawn),>57,2%,11%,4µM*[single pt active]
Cc1ccc2c(c1)NC(=O)C(CC(=O)NCCCN1CCCCC1)O2 (stereo not drawn),>57,-4%,8%,2%
Cc1noc(C)c1S(=O)(=O)N1CCCC(C(=O)N2CCN(C3CCCCC3)CC2)C1 (stereo not drawn),>57,2%,12%,4µM*[single pt active]
COc1cccc(-c2nc(NCc3ccccc3OC)c3ccccc3n2)c1,>57,13µM*,10%,0%
SMILES,SmPrx2 inh,Anthrax LT inh,AmpC det inh,AmpC nodet inh
Nc1nc2c(s1)CCc1c-2cnn1-c1ccccc1,>57,10µM*,-7%,6%
Cc1ccccc1NS(=O)(=O)c1ccc2[nH]cc(C(=O)N(C)Cc3ccco3)c(=O)c2c1,>57,6%,1%,-14%
C[C@H]1[C@H](C)CC[C@@]2(C(=O)O)CC[C@]3(C)C(=CC[C@H]4[C@@]5(C)C[C@@H](O)[C@H](O)[C@@](C)(CO)[C@@H]5CC[C@@]43C)[C@@H]12,>57,-6%,0%,100%
CCOc1ccc(C2CC(c3cccc(OC)c3)Nc3nc(N)nn32)cc1 (stereo not drawn),>57,-5%,10%,80%
CCOc1ccc(-c2n[nH]c(C)c2Oc2ccccc2OC)c(O)c1,>57,-31%,-4%,-7%
O=S(=O)(c1ccc(F)cc1)N1CCC(N2CCCC2)CC1,>57,?,9%,4µM*[single pt active]
Cc1csc(NC(=O)CCCSc2nc3ccccc3s2)n1,>57,-18%,2%,1%
OC(CN1C2=NCCCN2c2ccccc21)c1ccc(Cl)cc1 (stereo not drawn),>57,?,13%,4µM*[single pt active]
Cn1nc(-c2ccc(Cl)cc2)c2cc(C(=O)N3CCN(c4ccccn4)CC3)sc21,>57,?,7%,4µM*[single pt active]
CC1=C(C(=O)NC2CCCCC2C)C2(CCC(C)CC2)OC1=O (stereo not drawn),>57,-17%,2%,24%
N#Cc1cccc(-c2nc(NCc3cccnc3)c3ccccc3n2)c1,>57,?,10µM*,0.63µM*
